Results published in PubChem BioAssay AID624413 (The Scripps Research Institute Molecular Screening Center, 2012).
Among all 1,400 compounds or so, about 160 (11%) were called active. Rule as the data show it: active = inhibition above about 15%; inactive = the rest. Only a sample is shown.

Assay: viability loss in Jurkat lymphocytes – cell-based, luminescence, high throughput, cytotoxicity control for T. brucei MetRS inhibitor project (AID 624413);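 also: 0% = vehicle and 100% = reference inhibitor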
Conditions: Jurkat cells viability, ATP luminescence; at 8.3 µM; active compounds read high

| Structure (SMILES) | inhibition |
| --- | --- |
| CCCCN1C[C@H](c2ccc(Br)cc2)[C@@H](CC(=O)Nc2ccc(Br)cc2)C1=O | 7.69% (inactive) |
| CCO[C@@H]1OC(C(=O)NCc2nc3ccccc3[nH]2)=C[C@H](C2CCCCC2)[C@H]1CCCO | -0.5% (inactive) |
| O=C(Nc1ccc(S(=O)(=O)Nc2ncccn2)cc1)c1cncc(Br)c1 | -8.56% (inactive) |
| COC(=O)/C(=C\Nc1ccccc1)NC(=O)c1ccc(Cl)cc1Cl | 11.3% (inactive) |
| CCN(CC)C(=O)C(=O)c1cn(CC(=O)NCc2ccc3c(c2)OCO3)c2ccccc12 | 2.71% (inactive) |
| c1ccc2cc3c(NCCN4CCOCC4)ccnc3cc2c1 | 22.4% (active) |
| Cc1ccc(S(=O)(=O)c2c[nH]c3ccc(C)cc3c2=O)cc1 | 4.57% (inactive) |
| CC(C)(C)c1ccc(/C=C2\SC(=O)N=C2N)cc1 | 7.36% (inactive) |
| CC(C)OCCCNc1ncnc2c1[nH]c1ccc(F)cc12 | 47.3% (active) |
| NC1=NC(=O)S/C1=C\c1ccc(O)cc1 | 7% (inactive) |
| Clc1ccccc1SCc1nc2ccccc2[nH]1 | 7.62% (inactive) |
| CN(C(=O)CSc1nnc(-c2c[nH]c3ccccc23)o1)C1CCS(=O)(=O)C1 (stereo not drawn) | -7.37% (inactive) |
| COC(=O)CN1C(=S)N(c2ccccc2)C(=O)C1CC(=O)Nc1ccc(Cl)cc1 (stereo not drawn) | -3.1% (inactive) |
| O=[N+]([O-])c1ccc(N2CCN(c3ccc(O)cc3)CC2)c(Cl)c1 | 1.76% (inactive) |
| Cc1ccc(CNC(=O)CSc2nnc3c(n2)[nH]c2ccc(F)cc23)cc1 | -1.93% (inactive) |
| Cc1ccc(N2C(=O)CC(NCc3ccc4c(c3)OCO4)C2=O)cc1Cl (stereo not drawn) | -6.39% (inactive) |
| O=C(Nc1ccc(Cl)cc1)N1CCc2[nH]c3ccccc3c2C1 | 1.46% (inactive) |
| Cc1ccccc1OCC(=O)NNC(=O)c1ccc(-n2cncn2)c([N+](=O)[O-])c1 | 5.5% (inactive) |
| Cc1c(CN2CCC(CO)(CCOc3ccccc3)CC2)[nH]c2ccc(Cl)cc12 | 13.6% (inactive) |
| Cn1c(CCCOc2ccc(Cl)cc2Cl)n[nH]c1=S | 1.8% (inactive) |
| Fc1ccc(NC(=S)N2CCc3[nH]c4ccccc4c3C2)cc1 | -0.86% (inactive) |
| O=C(O)CCn1c(O)c(C=C2N=c3ccccc3=N2)sc1=S | 0.39% (inactive) |
| COc1ccc(CCn2ccc(O)c(Cc3ccc(Cl)cc3Cl)c2=O)cc1OC | 9.61% (inactive) |

| Structure (SMILES) | inhibition |
| --- | --- |
| CC(=O)c1ccc(NC(=O)c2ccc(-n3cncn3)c([N+](=O)[O-])c2)cc1 | 2.58% (inactive) |
| Cc1ccc(O)c(CNc2nc3ccccc3[nH]2)c1 | 24.5% (active) |
| COc1ccc(OCC(O)CNC(=O)Nc2ccc(Cl)cc2)cc1 (stereo not drawn) | -6% (inactive) |
| O=C(/C(=N\O)n1cncn1)c1ccc(Br)cc1Br | -3.9% (inactive) |
| NS(=O)(=O)c1ccc(CCNC(=O)Nc2ccc(Cl)cc2)cc1 | 3.2% (inactive) |
| O=C(Cn1c(NCCO)nc2ccccc21)c1ccc(Cl)cc1Cl | 4.95% (inactive) |
| O=C(NCCN1CCOCC1)c1ccccc1N1C(=O)[C@@H]2Cc3c([nH]c4ccccc34)C(c3cccc(Cl)c3)N2C1=O (stereo partly drawn) | -0.67% (inactive) |
| O=C(CSCC(=O)Nc1cccc([N+](=O)[O-])c1)Nc1ccccc1 | -0.93% (inactive) |
| CCCCN(C)Cc1c(C)[nH]c2ccc(Cl)cc2c1=O | -0.56% (inactive) |
| OC(c1cc(Cl)cc(Cl)c1)c1ncc(-c2ccccc2C(F)(F)F)[nH]1 (stereo not drawn) | 6.67% (inactive) |
| c1ccc(CN=C2Nc3ccccc3CS2)nc1 | 0.23% (inactive) |
| O=C(Cc1ccc(S(=O)(=O)N2CCOCC2)s1)Nc1ccc(Br)c(C(F)(F)F)c1 | 4.25% (inactive) |
| O=C(NCC(O)c1nc2ccccc2[nH]1)c1ccc(Br)cc1 (stereo not drawn) | 1.16% (inactive) |
| O=C(OCc1nc2ccccc2[nH]1)C1CCCCC1 | -2.05% (inactive) |
| COc1ccc(-c2[nH]ncc2/C=N/NC(=O)c2cc(Br)ccc2O)c(OC)c1 | 2% (inactive) |
| O=C(CC(=O)Nc1ccc(Cl)c(Cl)c1)N/N=C/c1ccc(O)cc1 | 3.68% (inactive) |
| Cc1ccc(NC(=O)C(C)c2cccc(C(=O)c3ccccc3)c2)cc1 (stereo not drawn) | 1.82% (inactive) |
| O=C(CSc1nc2ccccc2[nH]1)N/N=C/C=C\c1ccccc1[N+](=O)[O-] | 0.15% (inactive) |
| COc1ccc(NC(=O)C(NC(C)=O)C(=O)NCc2ccccc2Cl)cc1 (stereo not drawn) | 3.32% (inactive) |
| CCCCCCCC[n+]1cccc(C(=O)N2c3c(nc(N)[nH]c3=O)NC(C)C2C)c1 (stereo not drawn) | 10% (inactive) |
| Cc1ccc(S(=O)(=O)N(C)C)cc1NC(=O)c1ccc(-n2cncn2)c([N+](=O)[O-])c1 | -2.08% (inactive) |
| O=C1CCCN1CCCNc1ncnc2c1[nH]c1ccccc12 | -1.7% (inactive) |
| O=S(=O)(NCc1ccc(Cl)cc1Cl)c1cccs1 | -0.99% (inactive) |

| Structure (SMILES) | inhibition |
| --- | --- |
| O=C(NCc1cccc(CNC(=O)Nc2cccc(O)c2)c1)Nc1cccc(O)c1 | 13.5% (inactive) |
| O=C(NNc1cc(Cl)cc(Cl)c1)c1c(F)cccc1Cl | 1.84% (inactive) |
| O=C(Nc1ccccc1)Nc1nnc(COc2ccccc2F)s1 | 5.35% (inactive) |
| O=C(NNC(=O)c1ccc(-n2cncn2)c([N+](=O)[O-])c1)c1ccccc1 | 5.48% (inactive) |
| c1ccc2cc3[nH]c(CN4CCCCC4)nc3cc2c1 | -5.35% (inactive) |
| Clc1ccc(-c2cc(C3CCNCC3)[nH]n2)c(Cl)c1 | -0.28% (inactive) |
| CCN1CCCC1CNc1ncnc2c1[nH]c1ccc(F)cc12 (stereo not drawn) | -1.19% (inactive) |
| OCCNc1nc2ccccc2n1-c1ncnc2sc3c(c12)CCC3 | 9.96% (inactive) |
| O=S(=O)(c1ccc(Br)cc1)N1CCC(c2nc3ccccc3[nH]2)CC1 | 35.4% (active) |
| COc1ccccc1-n1c(SCC(=O)Nc2ccc(Cl)cc2)nc(O)c(Cc2ccccc2)c1=O | -1.69% (inactive) |
| Cc1ccc(S(=O)(=O)c2c[nH]c3ccc(Cl)cc3c2=O)cc1 | 5.58% (inactive) |
| Oc1[nH]c2ccc(Br)cc2c1N=Nc1nn[nH]n1 | -3.84% (inactive) |
| CN(C(=O)CSc1nnc(Nc2ccccc2)s1)C1CCS(=O)(=O)C1 (stereo not drawn) | 3.56% (inactive) |
| Cc1ccc(-c2cnc(C(O)c3cc(Cl)cc(Cl)c3)[nH]2)cc1 (stereo not drawn) | 4.06% (inactive) |
| Cc1cc(C)cc(NC(=O)N(C)Cc2ccccc2)c1 | -0.98% (inactive) |
| O=C(Cn1c2[n+](c3ccc(C(F)(F)F)cc31)CCCCC2)Nc1c(F)cccc1F | 7.63% (inactive) |
| CC(=N\NC(=O)c1cc(Br)ccc1O)/C(=N/O)C(=O)Nc1ccccc1 | 9.24% (inactive) |
| O=C(Nc1cccc([N+](=O)[O-])c1)N1CCc2ccccc2C1 | 17% (active) |
| O=C(O)c1ccc(NS(=O)(=O)c2ccc3c(c2)C(=O)c2cc(S(=O)(=O)Nc4ccc(C(=O)O)cc4)ccc2-3)cc1 | -0.7% (inactive) |
| S=c1[nH]nc(CSCc2ccc(Cl)cc2Cl)n1-c1ccccc1 | 7.09% (inactive) |
| CCCCCn1nnnc1-c1nc2cc3ccccc3cc2[nH]c1=O | 55.2% (active) |
| CSc1nsc(NC(=O)Nc2ccccc2)n1 | 10% (inactive) |
